# PAFAH2 inh: PAFAH2 (human) inhibition | Q99487 | recombinant PAFAH2, FP-rhodamine activity probe, fluorescence polarization | inhibition, % at 3.39 µM | 0.99% of 340,000 active;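 active = inhibition above the mean over all tested compounds plus 3 SD, cut at about 30% in these data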;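 also: inhibitors block probe labeling of enzyme so polarization drops; 0% = enzyme with DMSO and 100% = wells lacking PAFAH2 protein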
# pPAFAH FP inh: pPAFAH (human) enzyme inhibition. Q13093. recombinant pPAFAH, FP-rhodamine probe fluorescence polarization. inhibition, % at 3.39 µM. 1.5% of 330,000 active;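 active = inhibition above the mean inhibition across the screen plus 3 SD, cut at about 25% in these data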;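 also: inhibitors block binding of the rhodamine activity-based probe so polarization drops; 0% = enzyme with DMSO and 100% = wells lacking pPAFAH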
# Target sequence (Q13093 whole entry, looked up): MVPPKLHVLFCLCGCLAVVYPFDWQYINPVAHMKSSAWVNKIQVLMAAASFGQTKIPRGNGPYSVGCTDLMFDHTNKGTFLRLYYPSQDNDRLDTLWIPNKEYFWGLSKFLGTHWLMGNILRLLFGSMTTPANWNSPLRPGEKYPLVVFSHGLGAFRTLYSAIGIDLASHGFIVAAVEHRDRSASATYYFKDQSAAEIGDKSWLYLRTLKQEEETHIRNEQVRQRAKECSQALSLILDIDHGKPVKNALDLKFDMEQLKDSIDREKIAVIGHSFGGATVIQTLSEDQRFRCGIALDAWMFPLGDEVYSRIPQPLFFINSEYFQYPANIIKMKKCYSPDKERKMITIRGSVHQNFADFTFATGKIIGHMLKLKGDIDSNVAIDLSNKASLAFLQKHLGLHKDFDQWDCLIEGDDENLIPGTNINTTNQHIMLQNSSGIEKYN
# DAGLB inhibitor: blocks human DAGLB lipase activity; HEK293T DAGLB membrane lysate, EnzChek fluorogenic substrate; Q8NCG7; AID 504411; 0.059% of 340,000 active; inhibition, % at 5.17 µM; in the data active = inhibition above about 34%;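 also: 0% = enzyme with vehicle and 100% = wells lacking enzyme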
# ATG4B inhibitor: inhibitors of human ATG4B cysteine protease. AID 504462. ATG4B cleavage of LC3-PLA2, NBD-HPC fluorescence, 1 h. inhibition, % at 8.33 µM. 0.51% of 340,000 active; in the data active = inhibition above about 40%
# PAFAH1B3 FP inh: blocks human PAF acetylhydrolase 1B catalytic subunit 3; Q15102; AID 492972; recombinant PAFAH1B3, FP-rhodamine probe, fluorescence polarization; 0.28% of 340,000 active; inhibition, % at 3.39 µM;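 active = inhibition above the screen-wide average of all tested compounds plus 3 SD, cut at about 25% in these data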;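 also: 0% = enzyme with DMSO only and 100% = wells lacking PAFAH1B3 protein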
# PAFAH1B2 FP inh: inhibitors of human PAFAH1B2 | AID 492953 | recombinant PAFAH1B2, FP-rhodamine activity probe, fluorescence polarization | P68402 | inhibition, % at 3.39 µM | 1.2% of 340,000 active;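 active = inhibition above the mean of all tested compounds plus 3 SD, cut at about 24% in these data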;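 also: 0% = enzyme with DMSO and 100% = wells lacking PAFAH1B2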
# Target sequence (P68402 whole entry, looked up): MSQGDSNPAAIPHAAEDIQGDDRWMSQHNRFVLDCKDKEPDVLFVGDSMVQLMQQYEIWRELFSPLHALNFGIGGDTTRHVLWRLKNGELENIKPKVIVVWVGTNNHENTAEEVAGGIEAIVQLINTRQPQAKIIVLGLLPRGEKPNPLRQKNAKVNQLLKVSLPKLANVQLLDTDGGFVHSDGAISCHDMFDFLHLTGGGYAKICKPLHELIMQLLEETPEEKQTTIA
# The depositor's hits bear a star; x = no result shown. This is a sample that favours compounds with a hit; in the whole collection about 3% have one here.
SMILES,PAFAH2 inh,pPAFAH FP inh,DAGLB inhibitor,ATG4B inhibitor,PAFAH1B3 FP inh,PAFAH1B2 FP inh
COc1ccc(-c2noc(CSc3ccccc3)n2)cc1OC,7.2,14.4,-7.5,-11.5,7.0,24.4*
COC(=O)c1ccc(CSc2ccccc2NC(=S)Nc2cccc(C(F)(F)F)c2)o1,x,x,-5.2,x,x,x
COc1ccc(NC(=O)NNC(=O)c2ccc3ccccc3c2O)cc1OC,3.6,4.8,0.9,-2.4,18.8,1.9
C=C(C)c1cccc(C(C)(C)NC(=O)Nc2ccc(OC)nc2)c1,8.3,-1.7,-5.2,1.8,5.0,-1.6
CC(C)c1ccccc1OCC(=O)Nc1ccccc1C(=O)N1CCOCC1,-0.9,4.5,-1.0,-8.4,3.5,6.0
COc1ccc(N(C(=O)CNC(=O)c2ccco2)C(C(=O)NC2CCCC2)c2ccco2)cc1 (stereo not drawn),2.6,2.4,-1.2,-3.4,-0.9,-4.6
Oc1c(Cl)cc(Cl)cc1/C=N/c1nc(-c2ccc(Cl)cc2)cs1,8.2,14.7,6.1,36.6,4.4,48.4*
Cc1ccc(S(=O)(=O)NCc2ccccc2)cc1C(=O)N1CCN(S(=O)(=O)c2ccccc2F)CC1,x,x,-3.1,x,x,x
CCCC(CCC)=NNc1ccc(S(=O)(=O)Nc2ccccc2OC)cc1[N+](=O)[O-],-2.2,-1.1,16.4,-9.8,5.0,1.1
COc1ccc(S(=O)(=O)Nc2cccc(F)c2)cc1C,5.9,26.5*,-2.9,0.8,0.0,-2.9
Cc1ccccc1OCC(=O)N/N=C/c1cn(Cc2ccccc2)c2ccccc12,-3.2,4.4,2.4,23.4,5.1,-4.0
CCCCCCCCCCCCCCCC[n+]1cccc(C(=O)N(CC)CC)c1,-4.7,32.1*,3.7,5.7,1.9,2.6
Clc1ccc(SCCn2ccnc2)cc1,0.6,0.3,0.4,-1.6,7.4,35.1*
COc1ccc(-c2ccc(CN3C(C(C)C)C(=O)N(Cc4cn(Cc5ccco5)nn4)CCS3(=O)=O)cc2)cn1 (stereo not drawn),x,x,-1.2,x,x,x
S=C(NCc1ccc(Cl)cc1Cl)Nc1ccccc1,0.7,33.2*,-4.5,31.5,-4.1,5.8
Cc1cccc(C2C3=C(Nc4[nH]n(-c5ccccc5)c(=O)c42)c2ccccc2C3=O)c1 (stereo not drawn),62.4*,x,34.0,-3.0,20.6,51.6*
Cc1ccc(S(=O)(=O)n2ccc3c(OCCOCCSCC(NC(=O)OC(C)(C)C)C(=O)O)cccc32)cc1 (stereo not drawn),0.8,14.7,2.0,0.8,1.6,81.1*
NC(=O)c1ccc[n+](CC(=O)OCCC23CC4CC(CC(C4)C2)C3)c1,-0.4,-2.9,-0.8,7.3,0.2,26.2*
CCOc1cc(Br)cc(C(c2c(C(=O)O)[nH]c3ccccc23)c2c(C(=O)O)[nH]c3ccccc23)c1O,16.1,17.6,16.1,32.8,11.5,79.2*
Cc1ccccc1NS(=O)(=O)c1ccc(C)c(C(=O)N2CCOCC2)c1,-2.7,33.5*,-0.9,-5.0,3.9,-1.1
CC(C)Sc1oc(-c2ccco2)nc1S(=O)(=O)c1ccc(F)cc1,12.1,25.5*,-0.1,7.3,0.5,3.1
O=C(CSc1nnnn1-c1ccc(F)cc1)c1ccc(O)c(O)c1,19.5,31.2*,16.3,-7.3,4.1,9.0
CC1CC(C)CN(C(=O)c2cc3cc(Br)cc(Br)c3o2)C1 (stereo not drawn),4.0,-0.3,-12.6,17.7,6.1,-2.7
O=C(OCCOc1ccccc1)c1cc(S(=O)(=O)N2CCOCC2)ccc1Cl,3.3,5.5,-5.6,-2.4,-1.0,8.3
CCC(C)c1ccccc1N1CC(C(=O)NCCc2ccc(OC)c(OC)c2)CC1=O (stereo not drawn),0.6,10.1,1.2,6.9,1.0,6.8
SMILES,PAFAH2 inh,pPAFAH FP inh,DAGLB inhibitor,ATG4B inhibitor,PAFAH1B3 FP inh,PAFAH1B2 FP inh
COc1cccc(C(=O)OCC(=O)Nc2ccc3c(c2)OCCO3)c1,76.3*,27.6*,-5.5,-3.1,14.5,8.7
CC1=C(C#N)C(=O)N(C2CCS(=O)(=O)C2)C(=O)/C1=C\c1ccc(C)o1 (stereo not drawn),x,37.3*,x,x,x,x
Cc1noc(NS(=O)(=O)c2ccc(NC(=O)CCC3CCCCC3)cc2)c1C,12.8,32.0*,6.9,-8.7,12.3,27.7*
COc1cc(/C=C/C(=O)OCC(=O)N2CCCC2)ccc1OCC#N,4.8,1.4,-2.2,4.2,4.4,1.3
Fc1ccc(NC(=S)SCc2ccc3c(c2)OCO3)cc1F,x,x,-4.7,x,x,x
O=C(CSCCOc1ccccc1)NCc1ccncc1,-1.8,5.8,-6.0,3.1,14.9,9.0
CN(C1=C(NC(=O)c2ccccc2)C(=O)c2ccccc2C1=O)C1CCS(=O)(=O)C1 (stereo not drawn),37.7*,14.1,0.1,x,50.8*,16.8
Cn1ccc(C(=O)OCC(=O)Nc2cccc3ccccc23)n1,50.1*,0.5,-0.1,-1.1,13.3,-3.2
O=c1c(O)c(-c2ccc(O)c(O)c2)oc2cc(O)ccc12,66.4*,x,-1.8,-25.8,37.6*,14.9
Cc1cc(Cl)ccc1OCCCC(=O)NNC(=O)c1ccccc1O,2.0,28.8*,7.0,1.2,14.9,13.0
Cc1ccc(NC2=C(N3CCOCC3)C(=O)c3ccccc3C2=O)cc1,33.1*,4.2,-8.3,8.1,32.7*,7.6
Cc1ccc(S(=O)(=O)n2nc(OC(=O)c3cccc(F)c3)cc2N)cc1,-2.5,1.9,4.0,0.7,8.1,9.2
CC(=O)NC(=S)Nc1ccc(NC(=S)NC(=O)/C=C/c2ccco2)cc1,-20.6,-3.2,1.9,-5.5,-9.7,-7.0
N#CC1(NC(=O)COC(=O)c2cc(O)c3ccccc3c2O)CCCCC1,21.0,13.3,5.3,-4.4,49.8*,15.7
N#CC1(NC(=O)COC(=O)Cc2c[nH]c3ccccc23)CCCCC1,x,x,3.1,x,x,x
CN(c1nc2ccccc2[nH]c1=O)C1CCCCC1,6.2,0.2,0.1,-4.0,-4.6,4.2
COCCn1c(C23CC4CC(CC(C4)C2)C3)n[nH]c1=S,4.9,5.1,3.5,0.6,6.6,4.5
COc1cc(/C=N/n2c(-c3ccc4c(c3)NC(=O)CO4)csc2=Nc2cccc(C)c2)ccc1O,0.1,33.5*,2.4,-9.7,12.5,9.3
O=C(C1CCN(c2ncnc3c2nc2n3CCCCC2)CC1)N1CCN(c2cccc(Cl)c2)CC1,-2.6,11.8,0.9,46.9*,-3.7,-1.7
O=C(c1cccc(S(=O)(=O)N2CCCC2)c1)N1CCOCC1,2.8,3.1,-0.5,-10.4,0.7,3.1
Cc1ccc(CCNS(=O)(=O)c2ccc3c(c2)C(C)(C)C(=O)N3C)cc1,-9.0,25.2*,-1.2,0.7,0.5,11.2
O=C(O)c1cc(-c2ccc(Cl)c(Cl)c2)n(-c2ccccc2)n1,-1.8,5.7,6.0,9.0,0.9,28.8*
O=C(c1ccc(F)cc1)C1CCN(C(=O)c2ccccc2F)CC1,2.4,1.0,-3.3,-4.7,10.6,5.4

# Screening results: PubChem, several laboratories
